Activity calls are given as the source filed them. Unless noted, how the calls were made is not given here.

The test system of experiment [1] is XIP peptide (Xip251-270) binding. Briefly: XIP fragment 251-270 binding compounds – biochemical, small-molecule microarray, fluorescence 635/667 nm, 0.1 µg/mL protein, primary screen (AID 1182). The following applies: fluorescent protein binding, 635 nm, higher = more signal, called active from +8 up or from −8 down.
A further experiment has as its system XIP peptide (Xip251-270). The experiment in a line: compounds binding XIP fragment 251-270 – biochemical, small-molecule microarray, fluorescence 635/667 nm, 0.5 µg/mL protein, primary screen (AID 1183). The following applies: fluorescence 635 nm, higher = more signal.
Experiment [2] in a line: blood-stage malaria parasite viability loss – strain 3D7, DAPI fluorescence, 100 nL, primary screen (AID 1184).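 Further: parasites grown inside human red blood cells in medium with human serum.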 The following applies: P. falciparum 3D7 growth, 3 d, higher = more signal.
In experiment [3] the target is Homeobox protein Hox-A13 (Mus musculus) (UniProt Q62424). Briefly: disruptors of Hoxa13 oligonucleotide interaction – biochemical, fluorescence polarization, labeled oligonucleotide, primary screen (AID 1185). The following applies: Hoxa13:DNA binding, 15 min, higher = more signal, called active from +8 up or from −8 down. (In general: Polarisation of emitted light reports the rotation of a fluorescent probe.)

Experiment [4] is described as follows: blockers of DNA damage checkpoint Chk1 activation – imaging, HeLa, hydroxyurea, phospho-Chk1 antibody, percent positive cells, primary screen (AID 1186). Particulars: hydroxyurea-induced phospho-Chk1 immunofluorescence imaging, higher = more signal.
A short description of experiment [5]: blockers of DNA damage checkpoint Chk1 activation – imaging, HeLa, hydroxyurea, phospho-Chk1 nuclear intensity, primary screen (AID 1187). The following applies: hydroxyurea-induced phospho-Chk1 immunofluorescence imaging, higher = more signal.

Sequence of Homeobox protein Hox-A13 (Mus musculus) (Q62424 whole entry, looked up): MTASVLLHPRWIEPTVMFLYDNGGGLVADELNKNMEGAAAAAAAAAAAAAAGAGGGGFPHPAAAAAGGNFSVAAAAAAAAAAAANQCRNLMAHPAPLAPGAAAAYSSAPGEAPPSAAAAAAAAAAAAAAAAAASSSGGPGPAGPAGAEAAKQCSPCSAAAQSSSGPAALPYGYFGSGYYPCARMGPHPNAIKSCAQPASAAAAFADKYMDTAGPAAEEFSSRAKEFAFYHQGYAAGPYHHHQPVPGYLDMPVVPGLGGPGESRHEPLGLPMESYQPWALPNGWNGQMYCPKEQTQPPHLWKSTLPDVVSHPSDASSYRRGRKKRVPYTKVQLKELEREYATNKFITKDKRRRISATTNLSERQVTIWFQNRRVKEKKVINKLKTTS

Turning to `COc1ccc(C(=O)Nc2ccc(CN3C(=O)[C@@]4(O[C@@H](CC(=O)N(CCO)Cc5ccccc5)[C@H]([Si](C)(C)c5ccc(OC)cc5)[C@H]4C)c4ccccc43)cc2)cc1`, the composite z-score in experiment [1] was 1.96 (inactive); in the experiment on XIP peptide (Xip251-270), 0.622. In addition, the z-score in experiment [2] was -0.992; in experiment [3] it was -1.31 (inactive); in experiment [4] it was -0.543 (inactive); in experiment [5], -0.262 (inactive).

`COC(=O)C(CC#Cc1ccc2c(c1)[C@]1(C(=O)N2)[C@H](C(=O)N2CCN(c3ncccn3)CC2)[C@H]2C(=O)O[C@H](c3ccccc3)[C@H](c3ccccc3)N2[C@@H]1c1ccc(O)cc1)C(=O)OC`: the values for the composite z-score (in experiment [1]; in the experiment on XIP peptide (Xip251-270)) were 0.959 (inactive) and 0.782, respectively. Moreover, the z-score is -2.28 in experiment [2], -2.37 (inactive) in experiment [3], -0.413 (inactive) in experiment [4] and -1.02 (inactive) in experiment [5].

For the compound `O=C1C2C=CC(C(O)c3ccccn3)N(Nc3ccc([N+](=O)[O-])cc3)C2C(=O)N1c1ccccc1` (centres undefined), the composite z-score in experiment [1] is 0.406 (inactive); with XIP peptide (Xip251-270) it was 0.0784. Further, the z-score was -0.22 in experiment [2], -5.58 (inactive) in experiment [3], 1.25 (inactive) in experiment [4] and -0.213 (inactive) in experiment [5].

As for `COCCOC(=O)N1C(=O)[C@@]2(c3cc(C#CCNC(N)=O)ccc31)[C@H](C(N)=O)[C@H]1C(=O)O[C@H](c3ccccc3)[C@H](c3ccccc3)N1[C@@H]2c1ccc(O)cc1`, the results for the composite z-score (in experiment [1]; in the experiment on XIP peptide (Xip251-270)) were 0.201 (inactive) and -0.532, respectively. Also, the z-score is 1.75 in experiment [2], -3.48 (inactive) in experiment [3], 0.319 (inactive) in experiment [4] and 0.888 (inactive) in experiment [5].

With `CCCC1(C(=O)OC)C=C2C(=C(C(C)C)C(=O)C2C)CN1` (centres undefined), the composite z-score in experiment [1] is -0.275 (inactive); with XIP peptide (Xip251-270), -0.619. Besides, the z-score is 0.77 in experiment [2], -6.18 (inactive) in experiment [3], 0.493 (inactive) in experiment [4] and 0.473 (inactive) in experiment [5].

For the compound `Cc1ccc(S[C@]2(C(=O)NCCN3CCOCC3)CC(=O)N(C(C)C)[C@@H]2c2ccc(CO)cc2I)cc1`, the composite z-score was 0.342 (inactive) in experiment [1] and 0.93 in the experiment with XIP peptide (Xip251-270). Further, the z-score is -0.191 in experiment [2], -3.43 (inactive) in experiment [3], -0.395 (inactive) in experiment [4] and -0.0483 (inactive) in experiment [5].

With `CCCCN1CC=CC23O[C@@H]4/C=C\CCC(C)OC(=O)C4[C@H]2C(=O)N(CCO)[C@@H]3C1=O` (some centres undefined), the composite z-score in experiment [1] was 0.874 (inactive); in the experiment on XIP peptide (Xip251-270), -0.629. The z-score in experiment [2] was -0.165; in experiment [3], -5.58 (inactive); in experiment [4], -0.967 (inactive); in experiment [5], -0.862 (inactive).

On to `CCCNC(=O)[C@@]1(Sc2ccc(C)cc2)CC(=O)N(Cc2cc(C(F)(F)F)cc(C(F)(F)F)c2)[C@@H]1c1ccc(CO)cc1`, for which the composite z-score was -0.0515 (inactive) in experiment [1] and 0.136 in the experiment with XIP peptide (Xip251-270). Besides, the z-score is -1.1 in experiment [2], -0.323 (inactive) in experiment [3], -0.0515 (inactive) in experiment [4] and 0.0821 (inactive) in experiment [5].

For `CC(C)C[C@H]1NC(=O)CNC(=O)[C@@]23C(=O)N[C@@H](Cc4ccccc4)C2[C@H](C)[C@@]2(C)O[C@H]2C3/C=C/C/C=C\CNC1=O` (some centres undefined), the composite z-score was 0.282 (inactive) in experiment [1] and 0.685 with XIP peptide (Xip251-270). Also, the z-score in experiment [2] is 0.933; in experiment [3], -5.94 (inactive); in experiment [4], -0.386 (inactive); in experiment [5] it was -0.0588 (inactive).

In the case of `COc1c(C)cc(-c2cc3c(c(CCc4ccccc4)n2)[Si](C(C)C)(C(C)C)O[C@H]3c2ccccc2)cc1C`, the results for the composite z-score (in experiment [1]; in the experiment with XIP peptide (Xip251-270)) were -0.0596 (inactive) and 0.0209, respectively. Also, the z-score in experiment [2] is -2.29; in experiment [3], 1.6 (inactive); in experiment [4] it was -0.0936 (inactive); in experiment [5], 0.0911 (inactive).

Regarding `CC(=O)NCCCC[C@@H]1NC(=O)[C@H]2C[C@@H](C(=O)O)[C@@H](c3cccc(OCCO)c3)N2C1=O`, the composite z-score in experiment [1] is 1.31 (inactive); in the experiment with XIP peptide (Xip251-270), 0.806. Besides, the z-score was -0.48 in experiment [2], -2.31 (inactive) in experiment [3], 0.165 (inactive) in experiment [4] and -0.347 (inactive) in experiment [5].

On to `COc1ccc([Si](C)(C)[C@@H]2[C@@H](CC(=O)N3CCC[C@H]3CO)O[C@]3(C(=O)N(Cc4cccc(N5C(=O)c6cccc7cccc5c67)c4)c4ccccc43)[C@H]2C)cc1`, for which the composite z-score was 3.7 (inactive) in experiment [1] and 0.703 in the experiment on XIP peptide (Xip251-270). The z-score in experiment [2] is -2.1; in experiment [3], -2.34 (inactive); in experiment [4], -0.798 (inactive); in experiment [5], -0.489 (inactive).

Turning to `[N-]=[N+]=NCc1ccccc1[C@H]1OC(c2ccc(OCCCO)cc2)=N[C@@]1(CCS(=O)(=O)c1ccccc1)C(=O)NCCN1CCOCC1`, the composite z-score in experiment [1] is -0.0093 (inactive); in the experiment on XIP peptide (Xip251-270) it was 0.816. For the same compound, the z-score in experiment [2] is -2.35; in experiment [3], -2.67 (inactive); in experiment [4], -0.0238 (inactive); in experiment [5] it was -0.0229 (inactive).

As to `CN(C)CCCCNC(=O)[C@H]1C[C@H]2C(=O)N[C@@H](CCCCN(C)C)C(=O)N2[C@H]1c1ccc(O)cc1`, the figures for the composite z-score (in experiment [1]; in the experiment with XIP peptide (Xip251-270)) were 0.0043 (inactive) and 0.269, respectively. Further, the z-score in experiment [2] is -0.435; in experiment [3], 0.0335 (inactive); in experiment [4], -1.63 (inactive); in experiment [5], -1.46 (inactive).

For the compound `COC(=O)C[C@H]1O[C@]2(C(=O)N(C)c3ccccc32)[C@@H](C)[C@@H]1[Si](C)(C)c1ccccc1`, the figures for the composite z-score (in experiment [1]; with XIP peptide (Xip251-270)) were -0.182 (inactive) and 0.428, respectively. Also, the z-score in experiment [2] is -1.48; in experiment [3], -7.09 (inactive); in experiment [4], -0.0412 (inactive); in experiment [5], 0.192 (inactive).

In the case of `COc1ccc(C(=O)Nc2cccc(CN3C(=O)[C@]4(O[C@H](CC(=O)N(CCO)Cc5ccccc5)[C@@H]([Si](C)(C)c5ccc(OC)cc5)[C@@H]4C)c4ccccc43)c2)cc1`, the results for the composite z-score (in experiment [1]; in the experiment with XIP peptide (Xip251-270)) were 0.256 (inactive) and 0.572, respectively. For the same compound, the z-score is -2.49 in experiment [2], -0.179 (inactive) in experiment [3], -0.571 (inactive) in experiment [4] and 0.0153 (inactive) in experiment [5].

With `COC(=O)c1c2oc(c1C(=O)OC)C(=O)N[C@H](Cc1ccccc1)Cn1cc(nn1)C1(CCCCC1)NC(=O)N[C@H](CO)CC2`, the results for the composite z-score (in experiment [1]; with XIP peptide (Xip251-270)) were 0.772 (inactive) and -0.652, respectively. Further, the z-score in experiment [2] was 0.764; in experiment [3] it was -3.34 (inactive); in experiment [4], -0.0529 (inactive); in experiment [5], -0.669 (inactive).

On to `COCCOC(=O)N1C(=O)[C@@]2(c3cc(C#CCNC(N)=O)ccc31)[C@H](c1ccccc1OCCO)N1[C@H](c3ccccc3)[C@H](c3ccccc3)OC(=O)[C@H]1[C@@H]2C(=O)N1CCCCCCC1`, for which the composite z-score in experiment [1] was 0.564 (inactive); in the experiment on XIP peptide (Xip251-270) it was 0.824. The z-score in experiment [2] is -2.13; in experiment [3], 0.831 (inactive); in experiment [4], -0.0593 (inactive); in experiment [5], -0.191 (inactive).

For the compound `[N-]=[N+]=Nc1ccccc1C[C@]1(C(N)=O)COC(c2ccc(OCCCO)cc2)=N1`, the composite z-score is 0.29 (inactive) in experiment [1] and 0.546 in the experiment with XIP peptide (Xip251-270). The z-score in experiment [2] is -1.88; in experiment [3], -4.74 (inactive); in experiment [4] it was -0.393 (inactive); in experiment [5], -0.137 (inactive).

In the case of `CCCCCN1CC=CC23O[C@@H]4/C=C\CCCOC(=O)C4[C@H]2C(=O)N(CCCCCO)[C@@H]3C1=O` (some centres undefined), the composite z-score in experiment [1] is 0.388 (inactive); in the experiment with XIP peptide (Xip251-270), 0.199. Also, the z-score in experiment [2] is 0.0701; in experiment [3], -4.75 (inactive); in experiment [4], 0.726 (inactive); in experiment [5] it was 0.576 (inactive).

For `COCCOC(=O)N1C(=O)[C@@]2(c3cc(C#CCC(C(=O)OC)C(=O)OC)ccc31)[C@H](C(=O)N1CCc3cc(OC)c(OC)cc3C1)[C@H]1C(=O)O[C@H](c3ccccc3)[C@H](c3ccccc3)N1[C@@H]2c1ccccc1OCCO`, the composite z-score in experiment [1] is 0.629 (inactive); in the experiment on XIP peptide (Xip251-270), 0.733. Also, the z-score in experiment [2] was -2.12; in experiment [3], 0.96 (inactive); in experiment [4] it was -0.182 (inactive); in experiment [5], -0.252 (inactive).

`O=C1O[C@H](c2ccccc2)[C@H](c2ccccc2)N2[C@H]1[C@@H](C(=O)O)[C@]1(C(=O)Nc3ccc(C#CC4(O)CCCCCC4)cc31)[C@H]2c1ccccc1OCCO`: the composite z-score in experiment [1] is 0.168 (inactive); in the experiment on XIP peptide (Xip251-270), 0.779. Moreover, the z-score in experiment [2] is -0.21; in experiment [3] it was -5.71 (inactive); in experiment [4] it was 0.152 (inactive); in experiment [5] it was 0.579 (inactive).

For `C=CC[C@]1(C(N)=O)N=C(c2ccc(OCCCO)cc2)O[C@H]1c1ccccc1N=[N+]=[N-]`, the composite z-score in experiment [1] is 1.26 (inactive); with XIP peptide (Xip251-270) it was 0.688. Besides, the z-score was -1.98 in experiment [2], -5.2 (inactive) in experiment [3], -0.37 (inactive) in experiment [4] and -0.532 (inactive) in experiment [5].

For the compound `COc1ccc(C(=O)Nc2ccc(CN3C(=O)[C@]4(O[C@H](CC(=O)N(CCO)Cc5ccccc5)[C@@H]([Si](C)(C)c5ccc(OC)cc5)[C@@H]4C)c4ccccc43)cc2)cc1`, the composite z-score in experiment [1] is 0.321 (inactive); in the experiment with XIP peptide (Xip251-270) it was 0.703. Moreover, the z-score in experiment [2] is -2; in experiment [3] it was -1.96 (inactive); in experiment [4], 0.274 (inactive); in experiment [5], 0.337 (inactive).

Values taken from PubChem BioAssay.
